These results are taken from PubChem BioAssay (NCATS).

For test [1], the target named is Calcium and integrin-binding protein 1 (Homo sapiens) (UniProt Q99828). The test can be described thus: Primary qHTS for Identification of Calcium Integrin Binding Protein 1 (CIB1) Competitor (AID 1508620).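 Further: GST tagged CIB1 binding a fluorescein labelled alphaIIb integrin peptide tracer; top concentration of the series differs between compounds; on the % scale 0 is the no-effect control and ±100 the full control effect.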 The conditions noted are these: CIB1-GST / FITC-alphaIIb peptide fluorescence polarization; series mostly up to 57.7 µM. In outline:
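Fluorescence polarization competition: GST-tagged CIB1 (1 uM final) preincubated with compound 15 min at room temperature, then FITC-labelled alphaIIb peptide (100 nM final) added. After 15 min at room temperature, polarization read at Ex 480/Em 540.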
For orientation: qHTS replaces the single test concentration by a dilution series.

Test [2] can be described thus: Primary qHTS for inhibitors of nuclear receptor binding SET domain protein 2 (NSD2) in an isogenic RCH-ACV NSD2 p.E1099K mutant (9B) (AID 1645876). Further: nearly all actives have a fitted effect of over 70% in size. On activity change, negative = viability loss: on the % scale 0 is the no-effect control and ±100 the full control effect. The conditions noted are these: RCH-ACV NSD2 E1099K (9B) viability, CellTiter-Glo, 72 h; series mostly up to 44.9 µM.
Test [3] in a line: Primary qHTS for inhibitors of nuclear receptor binding SET domain protein 2 (NSD2) in an RCH-ACV wild type WT cells (2C) (AID 1645877). Further: nearly all actives have a fitted effect of over 70% in size. On activity change, negative = cell killing: on the % scale 0 is the no-effect control and ±100 the full control effect. The conditions noted are these: RCH-ACV (leukaemia line) NSD2 WT (2C) viability, CellTiter-Glo, 72 h; series mostly up to 44.9 µM.
Test [4] has as its target Catechol O-methyltransferase (Homo sapiens) (UniProt P21964). The test can be described thus: Confirmatory Screen for Target Class Profiling of Small Molecule Inhibitors of Methyltransferases (AID 1745852). On activity change, negative = inhibition: on the % scale 0 is the no-effect control and ±100 the full control effect. The conditions noted are these: MTase-Glo luminescence, SAH detection, recombinant enzyme; measured here: COMT max response; stronger effect = lower value.
For test [5], the target named is Guanidinoacetate N-methyltransferase (Homo sapiens) (UniProt Q14353). The description is as above. Conditions: MTase-Glo luminescence, SAH detection, recombinant enzyme; activity change, negative = inhibition: at 57.3 µM (top of the series) unless noted.
Test [6] deals with Nicotinamide N-methyltransferase (Homo sapiens) (UniProt P40261). The description is as above. Conditions: MTase-Glo luminescence, SAH detection, recombinant enzyme; measured here: NNMT max response; stronger effect = lower value.
The target in test [7] is Phenylethanolamine N-methyltransferase (Homo sapiens) (UniProt P11086). The description is as above. The conditions noted are these: MTase-Glo luminescence, SAH detection, recombinant enzyme; measured here: PNMT max response; stronger effect = lower value.

Each structure is given as a SMILES string. Results filed as inconclusive are left out. Calls of active or inactive are those of the source. The call rests on the fitted dose curve; in most records, active means well fitted curve in the direction sought with a large enough effect; inconclusive means small, poorly fitted or top-dose-only effect, or another doubt; inactive means no such curve, though single readings can be large; an effect the other way counts as inactive or inconclusive. Where a SMILES comes first, the peptide text is derived from it.

Calcium and integrin-binding protein 1 (Homo sapiens), sequence (Q99828 whole entry, looked up): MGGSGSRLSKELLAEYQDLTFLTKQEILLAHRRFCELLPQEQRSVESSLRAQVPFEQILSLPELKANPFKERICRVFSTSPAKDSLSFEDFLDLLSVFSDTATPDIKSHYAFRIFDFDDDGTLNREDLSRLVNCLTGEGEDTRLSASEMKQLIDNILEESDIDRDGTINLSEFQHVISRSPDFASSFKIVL
Nicotinamide N-methyltransferase (Homo sapiens), sequence (P40261 whole entry, looked up): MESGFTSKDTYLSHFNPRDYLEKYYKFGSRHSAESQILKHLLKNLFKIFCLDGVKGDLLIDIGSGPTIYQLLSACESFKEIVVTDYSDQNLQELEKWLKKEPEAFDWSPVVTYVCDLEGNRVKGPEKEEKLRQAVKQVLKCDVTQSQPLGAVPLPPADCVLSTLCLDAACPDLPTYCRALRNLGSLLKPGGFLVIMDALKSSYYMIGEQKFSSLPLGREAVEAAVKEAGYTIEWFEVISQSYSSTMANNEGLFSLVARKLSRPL
Catechol O-methyltransferase (Homo sapiens), sequence (P21964 whole entry, looked up): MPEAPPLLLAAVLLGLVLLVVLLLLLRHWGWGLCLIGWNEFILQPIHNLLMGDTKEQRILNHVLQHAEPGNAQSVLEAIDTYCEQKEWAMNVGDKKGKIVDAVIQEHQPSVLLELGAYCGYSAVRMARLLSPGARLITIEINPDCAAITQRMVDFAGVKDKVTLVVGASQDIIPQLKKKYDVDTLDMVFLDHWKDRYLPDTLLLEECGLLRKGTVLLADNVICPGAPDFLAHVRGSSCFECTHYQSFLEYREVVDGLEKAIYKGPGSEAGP
Phenylethanolamine N-methyltransferase (Homo sapiens), sequence (P11086 whole entry, looked up): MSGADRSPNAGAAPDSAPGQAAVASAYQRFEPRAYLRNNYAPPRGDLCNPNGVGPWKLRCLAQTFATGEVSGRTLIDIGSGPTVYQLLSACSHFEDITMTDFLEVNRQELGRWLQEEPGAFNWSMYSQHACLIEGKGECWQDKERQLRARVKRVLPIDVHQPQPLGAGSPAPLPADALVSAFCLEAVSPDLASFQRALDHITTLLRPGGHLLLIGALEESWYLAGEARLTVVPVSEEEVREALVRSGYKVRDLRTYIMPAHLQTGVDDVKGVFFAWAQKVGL

Turning to `CC1=CC2=C(C)C(=O)[C@](C)(O)[C@H](O)C2=CO1`, the Potency entry in test [1], in test [2] and in test [3] was “inactive” in each case.

As for `CC1=CC(=O)CC(C)(C)[C@@]1(O)/C=C/C(C)O[C@@H]1O[C@H](CO)[C@@H](O)[C@H](O)[C@H]1O` (some centres not stated), the Potency entry in test [1], in test [2] and in test [3] was “inactive” each time.

For `CC(=O)/C=C/C1(O)C(C)CC(O[C@@H]2O[C@H](CO)[C@@H](O)[C@H](O)[C@H]2O)CC1(C)C` (some centres not stated), the Potency entry in test [1], in test [2] and in test [3] was “inactive” throughout.

For `CC1CC(=O)[C@]2(O)C(C(=O)OCCc3ccc(O)cc3)=CO[C@@H](O[C@@H]3O[C@H](CO)[C@@H](O)[C@H](O)[C@H]3O)[C@H]12` (some centres not stated), the Potency result in test [1], in test [2] and in test [3] was “inactive” throughout.

With `C/C=C(\C)C(=O)OC[C@H]1O[C@@H](O[C@H]2[C@@H](O[C@H]3O[C@H](COC(=O)/C(C)=C/C)[C@@H](O)[C@H](O)[C@H]3O[C@@H]3O[C@H](COC(=O)/C(C)=C/C)[C@@H](O)[C@H](OC(=O)/C(C)=C/C)[C@H]3O)O[C@H](COC(=O)/C(C)=C/C)[C@@H](O)[C@@H]2O)[C@H](O)[C@@H](O)[C@@H]1O`, in test [1], the Potency entry is “inactive”. The activity change, negative = viability loss in test [2] is -1.81% [at 9.23 µM] (inactive). The activity change, negative = cell killing in test [3] is -6.87% [at 9.23 µM] (inactive).

Regarding `O=C(O)c1cc(O[C@@H]2O[C@H](CO)[C@@H](O)[C@H](O)[C@H]2O)ccc1O`, the Potency entry in test [1], in test [2] and in test [3] was “inactive” each time.

Regarding `CC(C)C1NC(=O)CNC(=O)C2CCCN2C(=O)C(Cc2c[nH]c3ccccc23)NC(=O)CNC(=O)C(Cc2ccc(O)cc2)NC(=O)CNC1=O` (configuration not stated) (cyclo(GVGYGWP); configuration not given here), the Potency result in test [1], in test [2] and in test [3] was “inactive” throughout.

As to `CC(NC(=O)CC(=O)O)C(=O)Nc1ccccc1C(N)=O` (configuration not stated), the Potency entry in test [1], in test [2] and in test [3] was “inactive” throughout.

As for `Cc1ccc(-c2c(-c3nn(C)c4ncnc(N5CC[C@H](N6CCCCC6)C5)c34)cnn2C)cc1`, the Potency entry in test [1], in test [2] and in test [3] was “inactive” throughout.

As to `C[C@H]1[C@H](C)CC[C@]2(C(=O)O)CC[C@]3(C)C(=CCC4[C@@]5(C)C[C@@H](O)[C@H](O)C(C)(C)C5CC[C@]43C)[C@H]12` (some centres not stated), the Potency entry in test [1], in test [2] and in test [3] was “inactive” each time.

For the molecule `C=CC(C)(CC/C=C(\C)C(=O)OC)OC1OC(COC(=O)CC(C)(O)CC(=O)O)C(O)C(O)C1O` (configuration not stated), the Potency result in test [1], in test [2] and in test [3] was “inactive” in each case.

Take `CC(=O)/C=C/C1C(C)CC(O[C@@H]2O[C@H](CO)[C@@H](O)[C@H](O)[C@H]2O)CC1(C)C` (some centres not stated): the Potency result in test [1], in test [2] and in test [3] was “inactive” in each case.

Regarding `C/C(=C\CCC(C)CCO)C(=O)OC[C@H]1O[C@@H](O[C@@H]2OC=C(C(=O)O)[C@H]3CC[C@](C)(O)[C@@H]23)C(O)[C@@H](O)C1O` (some centres not stated), the Potency result in test [1], in test [2] and in test [3] was “inactive” throughout.

`COc1cc(C(CO)C(OC2OC(CO)C(O)C(O)C2O)c2ccc(O)c(OC)c2)ccc1O` (configuration not stated): the Potency result in test [1], in test [2] and in test [3] was “inactive” in each case.

In the case of `CC1OC(O[C@H]2CC[C@@]3(C)C(CC[C@]4(C)C3CC=C3C5CC(C)(C)CC[C@]5(C(=O)OC5OC(CO)C(OC6OCC(OC7OCC(O)C(O)C7O)C(O)C6O)C(O)C5O)CC[C@]34C)C2(C)C)C(O)C(O)C1OC1OC(CO)C(O)C(OC2OC(CO)C(O)C(O)C2O)C1O` (some centres not stated), the activity change, negative = inhibition in test [1] was -8.26% [at 12.4 µM] (inactive). Besides, the activity change, negative = viability loss in test [2] was -12.9% [at 9.23 µM] (inactive). Also, the activity change, negative = cell killing in test [3] is -19.1% [at 9.23 µM] (inactive).

Take `C=C1CCC2C(C)(C)CCC[C@]2(C)[C@H]1CC/C(C)=C/C(=O)O` (some centres not stated): the Potency entry in test [1], in test [2] and in test [3] was “inactive” each time.

Take `COc1cc(C(=O)OC[C@H]2O[C@@H](OC(C)(C)C(=O)O)[C@H](O)[C@@H](O)[C@@H]2O)cc(OC)c1O`: the Potency entry in test [1], in test [2] and in test [3] was “inactive” in each case.

In the case of `COc1cc(CCCO)ccc1O[C@@H]1O[C@H](CO)[C@@H](O)[C@H](O)[C@H]1O`, the Potency entry in test [1], in test [2] and in test [3] was “inactive” in each case.

Consider `C[C@H](O)C(O)(C(=O)OCc1ccccc1NC(=O)CCC(N)C(=O)O)[C@H](C)O` (some centres not stated), for which the Potency result in test [1], in test [2] and in test [3] was “inactive” each time.

As for `CC(C)=CCC[C@](C)(O[C@@H]1O[C@H](CO[C@@H]2O[C@@H](CO)[C@H](O)[C@H]2O)[C@@H](O)[C@H](O)[C@H]1O)[C@H]1CC[C@]2(C)[C@@H]1[C@H](O)C[C@@H]1[C@@]3(C)CC[C@H](O[C@@H]4O[C@H](CO)[C@@H](O)[C@H](O)[C@H]4O[C@@H]4O[C@H](CO)[C@@H](O)[C@H](O)[C@H]4O)C(C)(C)[C@@H]3CC[C@]12C`, the Potency result in test [1], in test [2] and in test [3] was “inactive” in each case.

As for `CSC(=O)OCC1=C[C@@H]2OC(=O)C3=CO[C@@H](O[C@@H]4O[C@H](CO)[C@@H](O)[C@H](O)[C@H]4O)[C@H]1[C@@H]32`, the Potency result in test [1], in test [2] and in test [3] was “inactive” in each case. The activity was -58.6% in test [4], -7.9% in test [6] and -7.61% in test [7]. For the same molecule, the activity change, negative = inhibition in test [5] is -9.29% [at 29.8 µM].
